Source: PubChem BioAssay
IL-1B inflam inh = inflammasome signaling inhibition, IL-1 beta readout; activity change, % at 57.5 µM; THP-1 LPS/ATP IL-1B secretion, AlphaLISA, 16 h; hits give low values; 360,000 compounds, 4.7% hits; in the data active = activity change below about -50%; inconclusive = mostly about -30% to -49%
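Secreted IL-1B measured by AlphaLISA bead assay after 16 h compound exposure of THP-1 cells; compounds (final up to 57.5 uM) added 1 h before LPS (250 ng/mL) and ATP (1.25 mM) stimulation; lower signal means less secretion.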
RORgamma inh = inhibitors of mouse ROR gamma transcriptional activity | Drosophila S2 Gal4-RORgamma UAS-luciferase reporter, 20 h | 310,000 compounds, 5.4% hits | Potency, µM (titrated, usually from 53.6 µM), for the others: top-dose activity change, negative = inhibition, hits mostly inhibitors | P51450; also: potency is read from the fitted curve at half-maximal effect; nearly all actives have a fitted effect of over 60% in size
Target sequence (P51450 whole entry, looked up, the tested form may be a part): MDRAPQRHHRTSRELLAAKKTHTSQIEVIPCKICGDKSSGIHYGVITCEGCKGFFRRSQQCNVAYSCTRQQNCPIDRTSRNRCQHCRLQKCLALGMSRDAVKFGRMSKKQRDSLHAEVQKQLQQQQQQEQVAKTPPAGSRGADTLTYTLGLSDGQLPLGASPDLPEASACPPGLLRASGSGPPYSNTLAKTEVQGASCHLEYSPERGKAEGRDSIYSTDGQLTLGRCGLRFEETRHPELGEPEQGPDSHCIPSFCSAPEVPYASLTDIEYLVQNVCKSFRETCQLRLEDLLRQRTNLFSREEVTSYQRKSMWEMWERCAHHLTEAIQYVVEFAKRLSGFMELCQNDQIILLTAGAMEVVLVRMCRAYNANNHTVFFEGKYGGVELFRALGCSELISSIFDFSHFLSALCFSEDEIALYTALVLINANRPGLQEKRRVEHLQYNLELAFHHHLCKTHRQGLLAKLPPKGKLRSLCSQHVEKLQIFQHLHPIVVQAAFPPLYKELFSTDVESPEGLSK
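Luminescence from a UAS-regulated Photinus luciferase reporter in stably transfected Drosophila Schneider cells is measured; decreased signal marks ROR gamma inhibition. Fusion expression is induced by 700 uM copper sulfate for 20 hr.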
ELG1 repair inh = ELG1-dependent DNA repair inhibition. HEK293T ELG1-luciferase reporter, luminescence, 16 h; DNA damage induced by 5-fluorouridine. Potency, µM (titrated, usually from 46.1 µM), for the others: at the highest dose activity change, negative = inhibition, hits mostly inhibitors. AID 504467. 330,000 compounds, 2.3% hits; also: potency is read from the fitted curve at half-maximal effect; nearly all actives have a fitted effect of over 55% in size
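DMSO vehicle served as the neutral condition. Each well held 2,000 cells given 5-fluorouridine plus compound; after 16 hr at 37 °C/5% CO2, ONE-Glo was added and luciferase measured 30 min later.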
TDP1 cell noCPT = qHTS for Inhibitors of human tyrosyl-DNA phosphodiesterase 1 (TDP1): qHTS in cells in absence of CPT; 420,000 compounds, 15% hits; Potency, µM (highest dose often 46.2 µM), for the others: at the highest dose activity change, negative = growth inhibition, most hits filed as inhibitors; DT40 Tdp1-/- hTDP1 cells, no CPT, ATP luminescence, 48 h; also: potency is read from the fitted curve at half-maximal effect; nearly all actives have a fitted effect of over 55% in size
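No-CPT arm: Tdp1-/-;hTDP1 DT40 cells (400/well) plus compounds, incubated ≥48 hr at 37 °C. Readout CellTiter-Glo luminescence.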
DT40 TDP1 CPT = growth inhibition of DT40 Tdp1-/-;hTDP1 cells with camptothecin (screen for TDP1 inhibitors) | chicken DT40 Tdp1-/-;hTDP1 cells + 20 nM CPT, ATP luminescence, 48 h | AID 686979 | Potency, µM (top dose mostly 46.2 µM), inactives show at the highest dose activity change, negative = growth inhibition, hits mostly inhibitors | 420,000 compounds, 12% hits; also: potency is read from the fitted curve at half-maximal effect; nearly all actives have a fitted effect of over 55% in size
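Cell growth measured by CellTiter-Glo luminescence after a minimum 48 h, 37 C compound exposure with 20 nM CPT in Tdp1-knockout DT40 cells stably expressing hTDP1, seeded 400/well; qHTS titration format.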
Gal4-VP16 FLuc = inhibits Gal4-VP16 luciferase reporter, ROR gamma counter-screen; AID 2546; Potency, µM (highest dose often 53.6 µM), for inactives: at the highest dose activity, negative = inhibition, most hits filed as inhibitors; 310,000 compounds, 3.5% hits; Drosophila S2 Gal4-VP16 UAS-luciferase, luminescence, 20 h;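 also: Gal4-VP16 expression switched on by copper sulfate through the metallothionein promoter; potency is read from the fitted curve at half-maximal effect; nearly all actives have a fitted effect of over 50% in size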
Numbers without * were called inactive; [ ] = another dose, or the depositor's remark. Hits are enriched below; roughly 21% of the tested compounds scored in any of these assays. Unless noted, calls follow the shape of the dose curve; as a rule, active = well fitted curve in the direction sought with a large enough effect; inconclusive = small, poorly fitted or top-dose-only effect, or another doubt; inactive = no such curve, though single readings can be large; an effect the other way counts as inactive or inconclusive. % is scaled to controls: 0 for no effect and ±100 for the full control effect.

How did COCCCn1cnc2oc3nc4ccccc4nc3c2c1=O do in these assays?
IL-1B inflam inh: -4; RORgamma inh: inconclusive; ELG1 repair inh: inconclusive; TDP1 cell noCPT: 0%; DT40 TDP1 CPT: 2%; Gal4-VP16 FLuc: 1.3µM*

Results for S=C(NCCCN1CCOCC1)N1CCN(c2ccccc2)CC1 ?
IL-1B inflam inh: 3; RORgamma inh: 11%; ELG1 repair inh: 6%; TDP1 cell noCPT: -5%; DT40 TDP1 CPT: 2%; Gal4-VP16 FLuc: -16%

What do the screens show for `Cc1occc1-c1nc(-c2ccncc2)no1`?
IL-1B inflam inh: -13; RORgamma inh: 28%; ELG1 repair inh: inconclusive; TDP1 cell noCPT: 4%; DT40 TDP1 CPT: -19%; Gal4-VP16 FLuc: 4%

What do the screens show for `Cc1ccc(S(=O)(=O)N(C)C)cc1NC(=S)NC1CCCC(C)C1C` (stereo not drawn)?
IL-1B inflam inh: -4; RORgamma inh: 4µM*; ELG1 repair inh: -23%; TDP1 cell noCPT: inconclusive; DT40 TDP1 CPT: 21µM*; Gal4-VP16 FLuc: 5µM*

How did Cc1cc(C(=O)CSc2ccc3c(c2)OCCO3)c(C)n1C1CC1 do in these assays?
IL-1B inflam inh: -29; RORgamma inh: 0%; ELG1 repair inh: inconclusive; TDP1 cell noCPT: -21%; DT40 TDP1 CPT: 2%; Gal4-VP16 FLuc: 2%

Results for Cn1c(=O)c2cc(NC(=S)NC3CC3)ccc2n1Cc1cccc(C(F)(F)F)c1 ?
IL-1B inflam inh: 34; TDP1 cell noCPT: inconclusive; DT40 TDP1 CPT: -23%

What do the screens show for `C(=C\c1ccccc1)/CN1CCN(C(c2cccs2)c2nnnn2C2CCCC2)CC1` (stereo not drawn)?
IL-1B inflam inh: -23; TDP1 cell noCPT: inconclusive; DT40 TDP1 CPT: inconclusive

Results for Cc1nn(-c2ccc(F)cc2)c2nc(N)c(C#N)c(-c3cccs3)c12 ?
IL-1B inflam inh: 10; RORgamma inh: 32%; ELG1 repair inh: inconclusive; TDP1 cell noCPT: 13µM*; DT40 TDP1 CPT: 23µM*; Gal4-VP16 FLuc: -17%

How did COc1ccc(-c2nc(C(N)=O)c3[nH]c(=O)n(-c4cccc(Cl)c4)c3n2)cc1OC do in these assays?
IL-1B inflam inh: 11; RORgamma inh: inconclusive; ELG1 repair inh: inconclusive; TDP1 cell noCPT: 21µM*; DT40 TDP1 CPT: inconclusive; Gal4-VP16 FLuc: inconclusive

Results for Cc1cc([N+](=O)[O-])ccc1NC(=O)c1cc2ccccc2o1 ?
IL-1B inflam inh: -1; RORgamma inh: -17%; ELG1 repair inh: inconclusive; TDP1 cell noCPT: -16%; DT40 TDP1 CPT: 1%; Gal4-VP16 FLuc: 8%

Results for O=C(NCCc1c[nH]c2ccccc12)C(=O)c1c[nH]c2ccccc12 ?
IL-1B inflam inh: -18; RORgamma inh: inconclusive; ELG1 repair inh: 15%; TDP1 cell noCPT: 15µM*; DT40 TDP1 CPT: inconclusive; Gal4-VP16 FLuc: 17%

How did O=C(COC(=O)c1cnccn1)c1ccc([N+](=O)[O-])cc1 do in these assays?
IL-1B inflam inh: -54*; RORgamma inh: 28%; ELG1 repair inh: 5%; TDP1 cell noCPT: inconclusive; DT40 TDP1 CPT: 23µM*; Gal4-VP16 FLuc: 20%

What do the screens show for `CCS(=O)(=O)N1CC(=O)N(c2ccccc2C)C(C)(C(=O)NC2CCCCC2)C1` (stereo not drawn)?
TDP1 cell noCPT: 0%; DT40 TDP1 CPT: -2%

What do the screens show for `C=CCOC(=O)C1=C[C@H](c2cn(C(C)=O)c3ccccc23)C[C@H](OCc2ccc(CO)cc2)O1`?
IL-1B inflam inh: 18; RORgamma inh: 34%; ELG1 repair inh: inconclusive; TDP1 cell noCPT: 21µM*; DT40 TDP1 CPT: inconclusive; Gal4-VP16 FLuc: -2%

What do the screens show for `Cc1cccc(-c2nc(CN3CCCC(C(=O)NCCc4ccc(Cl)cc4)C3)c(C)o2)c1` (stereo not drawn)?
TDP1 cell noCPT: 8.2µM*; DT40 TDP1 CPT: 16µM*

Results for Cc1cc(-c2ccccc2)nc2cc(C(=O)NCCCn3ccnc3)nn12 ?
IL-1B inflam inh: inconclusive; RORgamma inh: inconclusive; ELG1 repair inh: 0%; TDP1 cell noCPT: 7%; DT40 TDP1 CPT: 5%; Gal4-VP16 FLuc: 4%

Results for CC(C)(C)OC(=O)N(CCc1ccccc1)Cc1ccccc1OCc1cccc(NC(=O)C2CCCC2)c1 ?
IL-1B inflam inh: -2; TDP1 cell noCPT: inconclusive; DT40 TDP1 CPT: 21µM*

How did COc1cc(CNC(=O)c2ccc(Cn3nc(C)c(Cl)c3C)o2)cc(OC)c1 do in these assays?
IL-1B inflam inh: -12; RORgamma inh: 21%; ELG1 repair inh: 18µM*; TDP1 cell noCPT: 8.2µM*; DT40 TDP1 CPT: inconclusive; Gal4-VP16 FLuc: -1%

What do the screens show for `CC(C)NC(=O)C1CCC(Cn2c(=O)c3sccc3n(CC(=O)NCc3ccccc3)c2=O)CC1` (stereo not drawn)?
TDP1 cell noCPT: 10%; DT40 TDP1 CPT: 1%

How did O=C(NC(Cc1cc(=O)[nH]c2ccccc12)C(=O)O)c1ccc(Cl)cc1 (stereo not drawn) do in these assays?
RORgamma inh: 14%; TDP1 cell noCPT: -10%; DT40 TDP1 CPT: 15%; Gal4-VP16 FLuc: -1%

What do the screens show for `CCOc1ccc(S(=O)(=O)NC(C)(C)C)cc1-c1nc2c(C(C)(C)C)nn(C)c2c(=O)[nH]1`?
IL-1B inflam inh: -98*; RORgamma inh: -18%[10 µM]; ELG1 repair inh: 12µM*; TDP1 cell noCPT: inconclusive; DT40 TDP1 CPT: 21µM*; Gal4-VP16 FLuc: -14%

How did Cc1cccc(CCNC(=O)c2c[nH]c3ccc(S(=O)(=O)Nc4ccccc4F)cc3c2=O)c1 do in these assays?
TDP1 cell noCPT: inconclusive; DT40 TDP1 CPT: 12µM*

Results for CN(c1ccccc1)S(=O)(=O)c1ccc(C(=O)NCCc2ccc(F)cc2)cc1 ?
IL-1B inflam inh: 30; RORgamma inh: 30%; ELG1 repair inh: -8%; TDP1 cell noCPT: -23%; DT40 TDP1 CPT: -8%; Gal4-VP16 FLuc: -12%

How did O=C(Nc1ccc2oc(-c3ccc4ccccc4c3)nc2c1)c1cccc(Cl)c1Cl do in these assays?
TDP1 cell noCPT: 5.2µM*; DT40 TDP1 CPT: 8.2µM*

How did COc1ccc(-c2ccc(CN3C(C(C)C)C(=O)N(Cc4cn(Cc5ccco5)nn4)CCS3(=O)=O)cc2)cc1 (stereo not drawn) do in these assays?
IL-1B inflam inh: 0; TDP1 cell noCPT: 21µM*; DT40 TDP1 CPT: inconclusive

How did Cc1ccc(S(=O)(=O)N(C)CCCC(=O)Nc2ccncc2)cc1 do in these assays?
IL-1B inflam inh: 36; RORgamma inh: 24%; ELG1 repair inh: 5.8µM*; TDP1 cell noCPT: 13µM*; DT40 TDP1 CPT: 10µM*; Gal4-VP16 FLuc: inconclusive

Results for C=C(C)c1cccc(C(C)(C)NC(=O)Nc2ccc(C)cn2)c1 ?
IL-1B inflam inh: -6; RORgamma inh: 236%; ELG1 repair inh: 9%; TDP1 cell noCPT: 18µM*; DT40 TDP1 CPT: 18µM*; Gal4-VP16 FLuc: -16%

What do the screens show for `Cc1cccc(Cn2cc3c(=O)n(CC(=O)Nc4c(C)cccc4C)nc-3c3cc(F)ccc32)c1`?
TDP1 cell noCPT: -8%; DT40 TDP1 CPT: -1%
